Inconclusive results are not listed. Values without a mark were called inactive. Active and inactive are the calls of the source. Calls come from the whole dose curve; as a rule, active = well fitted cell-killing curve with a large enough effect; inconclusive = small, poorly fitted or top-dose-only effect, or effect the other way; inactive = no such curve, though single readings can be large or run the other way.
What was measured:
[1] = Quantitative High-Throughput drug screen in 47 multiple myeloma cell lines against the NCATS MIPE library collection: MM1R_ATCC cell viability assay (AID 1918981); note: nearly all actives have a fitted effect of over 35% in size
In short: (§1)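 ATP-based CellTiter-Glo luminescence after 48 h drug exposure (37 °C, 5% CO2) of 500 myeloma cells per well. DMSO-only wells set 100% viability, media-only wells 0%; MIPE 4.0 library added by pin tool.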

[2] = Quantitative High-Throughput drug screen in 47 multiple myeloma cell lines against the NCATS MIPE library collection: KMS28PE_JCRB cell viability assay (AID 1918983); note: nearly all actives have a fitted effect of over 35% in size
In short: as §1

[3] = Quantitative High-Throughput drug screen in 47 multiple myeloma cell lines against the NCATS MIPE library collection: L363_DSMZ cell viability assay (AID 1918984); note: nearly all actives have a fitted effect of over 40% in size
In short: as §1

[4] = Quantitative High-Throughput drug screen in 47 multiple myeloma cell lines against the NCATS MIPE library collection: OCIMY7_PLB cell viability assay (AID 1918987); note: nearly all actives have a fitted effect of over 65% in size
In short: as §1

[5] = Quantitative High-Throughput drug screen in 47 multiple myeloma cell lines against the NCATS MIPE library collection: OPM1_PLB cell viability assay (AID 1918989); note: nearly all actives have a fitted effect of over 40% in size
In short: as §1

[6] = Quantitative High-Throughput drug screen in 47 multiple myeloma cell lines against the NCATS MIPE library collection: SKMM1_PLB cell viability assay (AID 1919863); conditions: SKMM1 myeloma viability, CellTiter-Glo ATP, 48 h; viability: stronger effect = lower value; note: nearly all actives have a fitted effect of over 35% in size; for viability: series mostly up to about 46 µM
In short: as §1

[7] = Quantitative High-Throughput drug screen in 47 multiple myeloma cell lines against the NCATS MIPE library collection: LP1_DSMZ cell viability assay (AID 1918982); note: nearly all actives have a fitted effect of over 35% in size
In short: as §1

[8] = Quantitative High-Throughput drug screen in 47 multiple myeloma cell lines against the NCATS MIPE library collection: U266_ATCC cell viability assay (AID 1919864); note: nearly all actives have a fitted effect of over 35% in size
In short: as §1

[9] = Quantitative High-Throughput drug screen in 47 multiple myeloma cell lines against the NCATS MIPE library collection: XG6_PLB cell viability assay (AID 1919865); note: nearly all actives have a fitted effect of over 40% in size
In short: as §1

[10] = Quantitative High-Throughput drug screen in 47 multiple myeloma cell lines against the NCATS MIPE library collection: VP6_DJ cell viability assay (AID 1919867); note: nearly all actives have a fitted effect of over 40% in size
In short: as §1
Potency is the fitted concentration of half-maximal effect.

| Compound | Potency [1] | Potency [2] | Potency [3] | Potency [4] | Potency [5] | Potency [6] | Potency [7] | viability [6] [%] | Potency [8] | Potency [9] | Potency [10] |
| --- | --- | --- | --- | --- | --- | --- | --- | --- | --- | --- | --- |
| C[C@@H]1[C@@H](C(=O)C[C@H]2O[C@@H]3O[C@]4(C)CC[C@@H]5[C@H](C)CC[C@@H]([C@H]2C)[C@@]35OO4)O[C@@H]2O[C@]3(C)CC[C@H]4[C@H](C)CC[C@@H]1[C@@]24OO3 | 3.72 µM (active) | 0.418 µM (active) | 0.059 µM (active) | 0.0743 µM (active) | 0.418 µM (active) | 0.743 µM (active) | – | – | – | – | – |
| COC1(CS(=O)c2ccccc2)CCN(CCc2c[nH]c3ccc(F)cc23)CC1 (stereo not given) | inactive | 8.33 µM (active) | – | – | – | – | inactive | 116 | inactive | 16.6 µM (active) | – |
| CN(C)CCc1ccc(O)cc1 | inactive | inactive | – | inactive | inactive | – | inactive | 107 | inactive | – | 6.62 µM (active) |
| Cn1c(CCCC(=O)O)nc2cc(N(CCCl)CCCl)ccc21 | 18.7 µM (active) | 7.43 µM (active) | inactive | 6.62 µM (active) | inactive | – | – | – | – | 14.8 µM (active) | inactive |
| NCC1(CC(=O)O)CCCCC1 | – | inactive | – | – | inactive | – | inactive | 140 | inactive | – | – |
| CNC(=O)N1N=C(c2ccc(N)cc2)c2cc3c(cc2CC1C)OCO3 (stereo not given) | – | 4.69 µM (active) | 5.26 µM (active) | 1.48 µM (active) | 4.69 µM (active) | 5.26 µM (active) | – | – | 3.72 µM (active) | 7.43 µM (active) | 2.64 µM (active) |
| CNC(=O)c1ccc(N2C(=S)N(c3ccc(C#N)c(C(F)(F)F)c3)C(=O)C23CCC3)cc1F | 13.2 µM (active) | inactive | – | 2.96 µM (active) | – | – | – | – | 8.33 µM (active) | 1.05 µM (active) | 8.33 µM (active) |
| CC(O)(CS(=O)(=O)c1ccc(F)cc1)C(=O)Nc1ccc(C#N)c(C(F)(F)F)c1 (stereo not given) | 1.05 µM (active) | – | 1.48 µM (active) | 0.743 µM (active) | 3.32 µM (active) | – | – | – | 0.743 µM (active) | 0.0935 µM (active) | 0.743 µM (active) |
| Cn1cc(C2=C(c3cn(C4CCN(Cc5ccccn5)CC4)c4ccccc34)C(=O)NC2=O)c2ccccc21 | 13.2 µM (active) | – | 0.833 µM (active) | 3.72 µM (active) | 16.6 µM (active) | – | 10.5 µM (active) | 86.1 | – | 2.96 µM (active) | 11.8 µM (active) |
| COC[C@@H](NC(C)=O)C(=O)NCc1ccccc1 | inactive | inactive | inactive | – | inactive | – | inactive | 103 | – | inactive | inactive |
| COc1ccc(C(CN(C)C)C2(O)CCCCC2)cc1 (stereo not given) | inactive | – | inactive | – | inactive | – | inactive | – | – | – | – |
| Cc1sc2c(c1C)C(c1ccc(Cl)cc1)=N[C@@H](CC(=O)OC(C)(C)C)c1nnc(C)n1-2 | 0.332 µM (active) | 0.235 µM (active) | 0.132 µM (active) | – | 0.0743 µM (active) | 0.372 µM (active) | 1.05 µM (active) | – | 0.148 µM (active) | 7.43 µM (active) | 0.0833 µM (active) |
| Cc1cccc(C)c1NC(=O)CN1CCCC1=O | inactive | inactive | inactive | inactive | – | – | inactive | 118 | – | inactive | – |
| C#CCN(C)[C@H](C)Cc1ccccc1 | – | – | inactive | – | inactive | 16.6 µM (active) | inactive | – | inactive | – | – |
| CCCC(C)(COC(N)=O)COC(=O)NC(C)C (stereo not given) | inactive | inactive | inactive | inactive | – | – | inactive | – | inactive | – | inactive |
| Cc1cc(SCc2sc(-c3ccc(C(F)(F)F)c(F)c3)nc2C)ccc1OCC(=O)O | – | – | – | 20.9 µM (active) | 20.9 µM (active) | – | 16.6 µM (active) | – | 18.7 µM (active) | – | – |
| CN(C)CCN(C)CCc1ccc(Cl)c(Cl)c1 | inactive | inactive | – | – | inactive | – | – | – | – | inactive | inactive |

| Compound | Potency [1] | Potency [2] | Potency [3] | Potency [4] | Potency [5] | Potency [6] | Potency [7] | viability [6] [%] | Potency [8] | Potency [9] | Potency [10] |
| --- | --- | --- | --- | --- | --- | --- | --- | --- | --- | --- | --- |
| Fc1ccc(C(OCCN2CCN(CCCc3ccccc3)CC2)c2ccc(F)cc2)cc1 | 16.6 µM (active) | 23.5 µM (active) | inactive | 7.43 µM (active) | 16.6 µM (active) | 23.5 µM (active) | 18.7 µM (active) | – | – | 7.43 µM (active) | 9.35 µM (active) |
| CN(C)[C@@H]1C(=O)C(C(N)=O)=C(O)[C@@]2(O)C(=O)C3=C(O)c4c(O)cccc4[C@@](C)(O)[C@H]3C[C@@H]12 | – | – | inactive | – | – | – | – | – | inactive | inactive | – |
| C[C@@H]1O[C@@H](O[C@H]2C[C@@H](O)[C@]3(CO)[C@H]4[C@H](O)C[C@]5(C)[C@@H](C6=CC(=O)OC6)CC[C@]5(O)[C@@H]4CC[C@]3(O)C2)[C@H](O)[C@H](O)[C@H]1O | 0.0526 µM (active) | 0.0209 µM (active) | 0.0469 µM (active) | 0.0148 µM (active) | – | 0.059 µM (active) | 0.0166 µM (active) | – | 0.0209 µM (active) | 0.0187 µM (active) | 0.0166 µM (active) |
| O=P1(NCCCl)OCCCN1CCCl (stereo not given) | – | – | – | 8.33 µM (active) | 16.6 µM (active) | – | – | – | – | 16.6 µM (active) | 6.62 µM (active) |
| CC1=C2C[C@@H]3[C@@H](CC=C4C[C@@H](O)CC[C@@]43C)[C@@H]2CC[C@]12O[C@H]1C[C@H](C)CN[C@H]1[C@H]2C | 14.8 µM (active) | – | – | – | 0.0469 µM (active) | – | inactive | – | 20.9 µM (active) | inactive | – |
| COC[C@H]1OC(=O)c2coc3c2[C@@]1(C)C1=C(C3=O)C2CCC(=O)[C@@]2(C)C[C@H]1OC(C)=O (stereo not given in full) | 1.18 µM (active) | 6.62 µM (active) | 11.8 µM (active) | 0.743 µM (active) | 0.833 µM (active) | 2.96 µM (active) | – | – | 20.9 µM (active) | 4.18 µM (active) | 3.72 µM (active) |
| CN1CCN(C(=O)O[C@H]2c3nccnc3C(=O)N2c2ccc(Cl)cn2)CC1 | inactive | – | – | inactive | inactive | – | inactive | – | – | inactive | inactive |
| N[C@@H](Cc1ccc(N(CCCl)CCCl)cc1)C(=O)O | 2.64 µM (active) | 16.6 µM (active) | 5.26 µM (active) | 0.662 µM (active) | 13.2 µM (active) | 26.4 µM (active) | 16.6 µM (active) | – | 16.6 µM (active) | 1.18 µM (active) | 11.8 µM (active) |
| C[C@@H]1[C@@H](CC(C[C@H]2O[C@@H]3O[C@]4(C)CC[C@@H]5[C@H](C)CC[C@@H]([C@H]2C)[C@@]35OO4)C[S+](=O)([O-])c2ccc(COC(=O)N(C)C)cc2)O[C@@H]2O[C@]3(C)CC[C@H]4[C@H](C)CC[C@@H]1[C@@]24OO3 (stereo not given in full) | 0.332 µM (active) | 0.209 µM (active) | 0.0469 µM (active) | 0.0833 µM (active) | 0.372 µM (active) | 0.166 µM (active) | – | – | 0.372 µM (active) | 0.264 µM (active) | 0.372 µM (active) |
| O=C1CC[C@@]2(O)[C@H]3Cc4ccc(O)c5c4[C@@]2(CCN3CC2CC2)[C@H]1O5 | – | inactive | – | – | 7.43 µM (active) | – | inactive | 110 | inactive | inactive | – |
| COc1ccc2c(c1OC)CN1CCc3cc4c(cc3C1C2)OCO4 (stereo not given) | – | – | 5.9 µM (active) | inactive | inactive | – | – | 104 | – | 20.9 µM (active) | 5.9 µM (active) |
| O=c1[nH]c2ccccc2n1CCCN1CCC(n2c(=O)[nH]c3cc(Cl)ccc32)CC1 | inactive | inactive | – | – | inactive | – | – | 125 | inactive | 20.9 µM (active) | 13.2 µM (active) |
| O=C(O)C(=O)c1cn(Cc2ccccc2)c2ccc(-c3ccc(OC(F)(F)F)cc3)cc12 | inactive | 3.32 µM (active) | – | – | inactive | 3.72 µM (active) | inactive | – | 23.5 µM (active) | – | – |
| C=C(C)[C@H]1Cc2c(ccc3c2O[C@@H]2COc4cc(OC)c(OC)cc4[C@@H]2C3=O)O1 | 0.526 µM (active) | – | 0.148 µM (active) | 1.05 µM (active) | 7.43 µM (active) | – | 0.264 µM (active) | – | 0.332 µM (active) | 0.526 µM (active) | 0.166 µM (active) |
| CNCC(O)c1ccc(O)cc1 (stereo not given) | 4.18 µM (active) | inactive | – | inactive | inactive | – | inactive | – | inactive | – | – |
| CC(C)CC(N(C)C)C1(c2ccc(Cl)cc2)CCC1 (stereo not given) | – | – | inactive | – | inactive | – | inactive | – | 4.18 µM (active) | inactive | – |
| COc1ccc(C(=O)c2c(C)n(CCN3CCOCC3)c3ccccc23)cc1 | inactive | inactive | – | – | inactive | – | inactive | – | inactive | inactive | inactive |

— PubChem BioAssay (NCATS)
